SMILES strings stand for the structures. The panel holds about 83,000 compounds, 20% with a hit somewhere; the sample as a whole holds those more often.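 96-well plates, one dose, 48 hours. Percent growth reported; active if below 10.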 Unmarked numbers belong to inactive results. Calls of active or inactive are those of the source.

The experiment relates to NCI-H322M lung. Nature of the experiment: NCI-60 one-dose screen, 48 h (100 = growth as untreated, 0 = no growth, -100 = all killed). Conditions: 10 µM unless noted.
With `Clc1nnc2c3ccccc3ccn12`, the growth was 119%.

Turning to `COc1ccc(-c2nn(C(=O)NCCN(C)C)cc2-c2ccncc2)cc1Cl`, the growth was 109%.

Regarding `CCN1C(=O)N(CC)C2C1NN=c1s/c(=C\c3ccco3)c(=O)n12` (centres undefined), the growth was 42.5%.

Turning to `CC(C)N(C(=S)SSC(=S)N(C(C)C)C(C)C)C(C)C`, the growth is 108%.

For `CC(C)=CC[C@@H]1CC2(CC=C(C)C)C(=O)C(OC3(C(=O)c4ccccc4)C(=O)C4(CC=C(C)C)C[C@@H](CC=C(C)C)C(C)(C)C(CC=C(C)C)(C4=O)C3=O)(C(=O)c3ccccc3)C(=O)C(CC=C(C)C)(C2=O)C1(C)C` (some centres undefined), the growth was 3.49% (active).

On to `CCCCCCCCCCCCCCCC1=NCCN1`, for which the growth is 76.6%.

For the compound `COc1cc([N+](=O)[O-])cc(OC)c1OC`, the growth is 109%.

As for `NNC(=O)CSc1nc2scc(-c3ccccc3)c2c(=O)n1-c1ccccc1`, the growth was 122%.

Take `C=CCN(CC#N)CC=C`: the growth was 106%.

With `CCOC(=O)Cn1c(-c2nonc2NC(=O)c2ccccc2F)nc2ccccc21`, the growth is 67.3%.

Take `CCCCCCCOc1cccc(/C=C2\N=C3SCCCN3C2=O)c1`: the growth is 101%.

Regarding `Cc1c2c(cc3c1[nH]c1ccccc13)C=NCC2`, the growth is 99.7%.

As to `COc1cc(OC)c(Cl)cc1N`, the growth was 110%.

For the compound `CS(=O)(=O)c1ccc(C(=O)Nc2ccc(Cl)c(-c3ccccn3)c2)c(Cl)c1`, the growth was 52%.

As to `Cc1cc([N+](=O)[O-])c(C)cc1N`, the growth was 107%.

Regarding `COc1cnc2c(c1)C(=O)c1c-2n(CCCN2CCNCC2)c(=O)c2cc(Cl)ccc12`, the growth is 54.3%.

As to `COc1cc(/C=C2\CN(C(=O)OC(C)(C)C)C/C(=C\c3ccc(O)c(OC)c3)C2=O)ccc1O`, the growth is 100%.

With `CCN1C(=O)C(C)C=C(C)C=C1C` (centres undefined), the growth was 108%.

For `COCc1nc(NS(=O)(=O)c2ccc(N)cc2)nc(C)c1Br`, the growth is 99%.

For `O=c1c2cc(Br)cc(Br)c2nc(-c2ccc(Cl)cc2)n1/N=C\c1ccccc1F`, the growth is 52.5%.

Regarding `CCCCCCCCCCCCCC1=NC(C)(C)CN1C(C)C`, the growth was 55.3%.

With `CCC(=O)OCc1ccc(OC)cc1`, the growth was 110%.

Take `Fc1ccc(-c2cnc3nonc3n2)c(F)c1`: the growth is 98.4%.

In the case of `O=S(=O)(Nc1ccc2ccccc2c1)N1CCCCC1`, the growth was 92.8%.

For `CCn1c(Cc2ccccc2Nc2c(Cl)cccc2Cl)nnc1SCC(=O)Nc1cccc(OC)c1`, the growth is 79.4%.

In the case of `CCN(CC)CC(=O)Nc1c(C)ccc(N)c1C`, the growth was 90.2%.

Consider `C=C1C[C@@]2(C)C(CC[C@]3(C)C2CC=C2C4CC(C)(C)C[C@@H](OC(=O)/C(C)=C\C)[C@]4(C(=O)O)CC[C@]23C)C(C)(C)C1=O` (some centres undefined), for which the growth is 46.7%.

Regarding `C=C1C(=O)O[C@H]2[C@H]1CC/C(COC(=O)NCc1cccc(OC)c1)=C\CC[C@@]1(C)O[C@@H]21`, the growth was 90.6%.

With `CCCCOc1nc2ccccc2cc1/C=C/c1cc(/C=C/c2cc3ccccc3nc2OCCCC)n(-c2ccccc2)n1`, the growth was 94.9%.

Turning to `CCCCc1nc(Cl)c(C2CC(c3ccc(S(N)(=O)=O)cc3)=NN2c2cc(Cl)cc(Cl)c2)[nH]1` (centres undefined), the growth was 77.7%.

Regarding `O=C(N/N=C\c1cc(Br)ccc1O)c1ccncc1`, the growth was 41%.

For `CC(C)C/C=C/C=C/C(=O)N[C@@H](CC(N)=O)C(=O)N[C@@H]1C(=O)N[C@H](c2ccc(O)cc2)C(=O)N[C@H](CCCN)C(=O)N[C@H]([C@@H](C)O)C(=O)N[C@H](c2ccc(O)cc2)C(=O)N[C@H](c2ccc(O)cc2)C(=O)N[C@H]([C@H](C)O)C(=O)N[C@H](Cc2ccccc2)C(=O)N[C@H](CCCN)C(=O)N[C@H](c2ccc(O[C@H]3O[C@@H](CO)[C@@H](O)[C@@H](O)[C@H]3O[C@@H]3O[C@H](CO)[C@H](O)[C@H](O)[C@@H]3O)cc2)C(=O)N[C@H]([C@H](C)O)C(=O)N[C@H](c2ccc(O)cc2)C(=O)NCC(=O)N[C@H](CC(C)C)C(=O)N[C@H](C)C(=O)N[C@H](c2ccc(O)c(Cl)c2)C(=O)O[C@@H]1C(N)=O`, the growth was 57.5%.

As to `CN(C)c1ccc(/C=C\c2cccc[n+]2C)cc1`, the growth was 102%.

Regarding `COC(=O)CSc1ccc(Cl)cc1`, the growth was 102%.

For the compound `S=C(S)Oc1cccc2cccnc12`, the growth is 95.2%.

For `O=C1NN(C(=O)c2ccccc2)C(c2ccc(Cl)c(Cl)c2)=C/C1=C\c1ccccc1[N+](=O)[O-]`, the growth is 27.1% [6.75 µM].

On to `CCOC(=O)Nc1ccc2nc(Sc3ccc(Cl)cc3)sc2c1`, for which the growth is 44.6%.

On to `COc1cc(C2CC(c3cccc(Nc4ccnc5cc(Cl)ccc45)c3)=NN2C=O)cc(OC)c1OC` (centres undefined), for which the growth was 32.5%.

Consider `c1cn2cc(-c3ccc4ncn(C5CCCCC5)c4c3)nc(-c3ccc4c(c3)ncn4C3CCCCC3)c2n1`, for which the growth was 1.23% (active).

These data come from PubChem BioAssay (NCI).
